{"source": "PubChem BioAssay AID488890", "about": "(Southern Research Specialized Biocontainment Screening …, 2010)", "note": "Among all 320,000 compounds or so, about 1,300 (0.41%) were called active. Another 3% or so got no clear call; they are omitted. No rule for the calls is given here. Not all results are given here. Results with a measured potency or affinity are listed apart."}
{"assay": "growth inhibition of non-replicating M. tuberculosis (AID 488890);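 also: plate controls were DMSO cells for no effect and high antibiotic wells for full effect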", "settings": "Mycobacterium tuberculosis non-replicating, at 25 µM, stronger effect = higher value", "units": {"inhibition": "%"}}
{"smiles": "O=C(Nc1nnc(-c2cccnc2)o1)c1ccccc1Cl", "inhibition": 35.5}
{"smiles": "O=C(Nc1nnc(-c2ccccc2)o1)c1cc(Cl)sc1Cl", "inhibition": 9.95}
{"smiles": "COc1cccc(C(=O)Nc2cccc(-c3nnc(-c4ccccc4)o3)c2)c1", "inhibition": -7.83}
{"smiles": "O=C(Nc1ccc(F)cc1)c1cc(Cl)sc1Cl", "inhibition": 70.7}
{"smiles": "COC(=O)c1ccc(C(=O)Nc2nnc(-c3cccnc3)o2)cc1", "inhibition": 7.58}
{"smiles": "O=C(Nc1nnc(-c2ccc(F)cc2)o1)c1cccc([N+](=O)[O-])c1", "inhibition": -8.79}
{"smiles": "CS(=O)(=O)c1cccc(-c2nnc(NC(=O)c3ccc4ncsc4c3)o2)c1", "inhibition": -2.94}
{"smiles": "CS(=O)(=O)c1ccccc1-c1nnc(NC(=O)c2ccc3ncsc3c2)o1", "inhibition": 10.1}
{"smiles": "O=C1CC(N2CCC(c3nc4ccccc4[nH]3)CC2)C(=O)N1c1cccc(F)c1", "note": "(configuration not stated)", "inhibition": 20.2}
{"smiles": "CCOC(=O)Cn1c(=NC(=O)CSC(C)=O)sc2cc(F)ccc21", "inhibition": 30.8}
{"smiles": "Cc1nc(OCc2c(C)noc2C)c2ccccc2n1", "inhibition": -6.1}
{"smiles": "Brc1ccc(-c2ccccc2)cc1", "inhibition": 27.1}
{"smiles": "Cc1ccc(OCC(=O)Nc2ccccc2C(=O)N2CCCC2)cc1", "inhibition": 1.03}
{"smiles": "Cc1nnsc1S(=O)c1ccc(Cl)cc1", "note": "(configuration not stated)", "inhibition": -4.16}
{"smiles": "Cc1nnsc1C(=O)Nc1ccc(Cl)cc1", "inhibition": -9.77}
{"smiles": "COc1ccc(-c2[nH]nc3oc(=O)cc(C)c23)cc1", "inhibition": 7.5}
{"smiles": "Cc1cccc(-c2nc3cc([N+](=O)[O-])ccc3o2)c1", "inhibition": 4.61}
{"smiles": "Cc1nc2ncccn2c1-c1csc(Nc2cccc(C(=O)O)c2)n1", "inhibition": -13.4}
{"smiles": "CC1CCC(NS(=O)(=O)c2cccc3nsnc23)CC1", "note": "(configuration not stated)", "inhibition": 0.44}
{"smiles": "CCC(C(=O)O)n1nnc(-c2ccc(-c3ccc(OC)cc3)cc2)n1", "note": "(configuration not stated)", "inhibition": 28}
{"smiles": "CCCCOc1ccc(-c2nnn(CC(=O)Nc3ncc(CC(=O)OCC)s3)n2)cc1", "inhibition": 78.8}
{"smiles": "COc1cccc(C(=O)/C=C2\\NCCc3cc(OC)c(OC)cc32)c1", "inhibition": 21.5}
{"smiles": "CCN1CCN(C(=O)N(c2ccccc2)c2ccccc2)CC1", "inhibition": -28.4}
{"smiles": "NC(=O)CC(NC(=O)Cc1cccc2ccccc12)c1ccc(NCCN2CCCCC2)c([N+](=O)[O-])c1", "note": "(configuration not stated)", "inhibition": 3.25}
{"smiles": "OC1CCCN(CC(O)COC(c2ccc(F)cc2)c2ccc(F)cc2)C1", "note": "(configuration not stated)", "inhibition": -5}
{"smiles": "OC(COC(c1ccc(F)cc1)c1ccc(F)cc1)CN1CCCC1", "note": "(configuration not stated)", "inhibition": 1.01}
{"smiles": "CCOC(=O)C1(CCOc2ccccc2)CCN(Cc2ccc(O)c(Cl)c2)CC1", "inhibition": 63.3}
{"smiles": "CN1CCN(NC(=O)c2ccc(Cl)c(S(=O)(=O)Nc3ccc(Cl)cc3)c2)CC1", "inhibition": -0.68}
{"smiles": "CCCN(CC(=O)Nc1ccccc1C)C(=O)c1ccc(C(=O)c2ccccc2)cc1", "inhibition": 18.4}
{"smiles": "COc1ccc(C(=O)N2CCNC(=O)C2CC(=O)Nc2cc(Cl)ccc2OC)cc1", "note": "(configuration not stated)", "inhibition": 0.76}
{"smiles": "O=C(Cc1ccc(-n2cccc2)cc1)NC1CCCCCC1", "inhibition": 19.9}
{"smiles": "CCOC(=O)Cn1cc(/C=C/[N+](=O)[O-])c2ccccc21", "inhibition": 72.6}
{"smiles": "CCOC(=O)COc1ccccc1/C=N/O", "inhibition": 15}
{"smiles": "CCC(=O)Nc1cccc(NC(=O)c2ccc(Br)cc2)c1", "inhibition": 1.37}
{"smiles": "COC(=O)c1cn(NC(=O)c2ccncc2)c(=O)c2ccccc12", "inhibition": 14.3}
{"smiles": "COC(=O)c1cn(NC(=O)c2cccnc2)c(=O)c2ccccc12", "inhibition": -6.97}
{"smiles": "CCCCCCCCCCC(=O)NNC(=O)c1c(O)c2ccccc2n(CC)c1=O", "inhibition": -9.98}
{"smiles": "COc1cc(C(=O)NCc2ccc(F)cc2)cc(Cl)c1OC", "inhibition": -11.2}
{"smiles": "CCCCn1c(N)c(N(CCOC)C(=O)CCNC(=O)c2ccc(Cl)cc2)c(=O)[nH]c1=O", "inhibition": -12.2}
{"smiles": "O=C(CC1CCCCC1)NCc1ccc(Cl)cc1", "inhibition": 11}
{"smiles": "O=C(CCCCC(=O)NCc1cccs1)NCc1cccs1", "inhibition": 1.23}
{"smiles": "O=C(NCc1cccs1)C1CCCCC1", "inhibition": 54}
{"smiles": "O=C(NCc1cccs1)C12CC3CC(CC(C3)C1)C2", "inhibition": 26.9}
{"smiles": "O=C(CC1CCCCC1)NCc1ccccc1Cl", "inhibition": 33}
{"smiles": "O=C(NCCCCNC(=O)c1cccs1)c1cccs1", "inhibition": -0.35}
{"smiles": "O=C(NCc1cccs1)C1CC1", "inhibition": -9.67}
{"smiles": "O=C(NCCCNC(=O)c1cccs1)c1cccs1", "inhibition": -16.1}
{"smiles": "COc1ccc(C(CNC(=O)c2ccccc2SC)N(C)C)cc1", "note": "(configuration not stated)", "inhibition": -4.14}
{"smiles": "CCCCN(C(=O)CSc1nnc(-c2ccccc2)n1C)c1c(N)n(Cc2ccccc2)c(=O)[nH]c1=O", "inhibition": 8.96}
{"smiles": "Cc1nc2sc(C)c(C)c2c(=O)[nH]1", "inhibition": 3.35}
{"smiles": "COc1cc(CN2CCNCC2)cc(OC)c1OC", "inhibition": -14.6}
{"smiles": "COC(=O)c1ccc(NC(=O)COc2ccc(S(=O)(=O)NC(C)(C)C)cc2)cc1", "inhibition": -11.9}
{"smiles": "CC(NC(=O)CN1C(=O)NC2(CCc3ccccc32)C1=O)c1ccccc1", "note": "(configuration not stated)", "inhibition": 15.4}
{"smiles": "CNNC(=S)Nc1ccc(Cl)cc1", "inhibition": -0.3}
{"smiles": "Cc1nnc(NC(=O)CSc2n[nH]c(-c3ccccc3C)n2)s1", "inhibition": 5.17}
{"smiles": "CC(=O)Nc1cccc(NC(=O)c2ccc(Br)cc2)c1", "inhibition": -8.54}
{"smiles": "CC(=O)/C(=N/Nc1ccccc1C)N1CCOCC1", "inhibition": 9.51}
{"smiles": "O=C(CCC1CCCC1)Nc1ccc([N+](=O)[O-])cn1", "inhibition": 67.7}
{"smiles": "O=C(CCC1CCCCC1)NCc1ccncc1", "inhibition": 29}
{"smiles": "O=C(CC1CCCCC1)NCc1ccc(F)cc1", "inhibition": 55.7}
{"smiles": "O=C(CCC1CCCCC1)NCc1ccccn1", "inhibition": 79.4}
{"smiles": "O=C(O)CCC(=O)Nc1ccc(Br)cn1", "inhibition": -12.1}
{"smiles": "O=C(CC1CCCCC1)NCc1ccccn1", "inhibition": 69.6}
{"smiles": "O=C(CN1C(=O)NC2(CCCc3ccccc32)C1=O)N1CCCCC1", "note": "(configuration not stated)", "inhibition": 6.72}
{"smiles": "Nc1ccc(Br)cc1C(=O)c1ccccc1", "inhibition": 53.2}
{"smiles": "CCN(CC(=O)Nc1c(F)cccc1F)C(=O)CCCc1c[nH]c2ccccc12", "inhibition": -0.99}
{"smiles": "CCOC(=O)c1cc(-c2ccccc2)n(CC2CC(c3ccc(OC)cc3)=NO2)n1", "note": "(configuration not stated)", "inhibition": 0.81}
{"smiles": "COc1cc(C(=O)OCC2CC(c3ccccc3)=NO2)cc(OC)c1OC", "note": "(configuration not stated)", "inhibition": 3.53}
{"smiles": "Cc1oc(=O)c(NC(=O)c2ccccc2)cc1C(N)=O", "inhibition": -8.22}
{"smiles": "CC(=O)c1cc(NC(=O)c2ccccc2)c(=O)oc1C", "inhibition": 54.9}
{"smiles": "N/C(=N\\OC(=O)c1ccc2ccccc2c1)c1ccccn1", "inhibition": 15.8}
{"smiles": "COc1cccc(NC(=O)C(C)N2C(=O)c3ccccc3S2(=O)=O)c1", "note": "(configuration not stated)", "inhibition": -2.17}
{"smiles": "COc1ccc(-c2c([C@H]3[C@H]4C=CC[C@@H](C)[C@@H]4C(=O)N3Cc3ccccc3)ccc3ccccc23)cc1OC", "inhibition": 60.8}
{"smiles": "COc1ccc(/C=N/Nc2cc(C)nc(N3CCOCC3)n2)cc1", "inhibition": -21.2}
{"smiles": "Cc1ccc(/C=N/Nc2cc(C)nc(N3CCOCC3)n2)cc1", "inhibition": 5.46}
{"smiles": "Cc1cc(N/N=C/c2ccc(F)cc2)nc(NCc2ccccc2)n1", "inhibition": 60.8}
{"smiles": "COc1ccc(/C=N/Nc2cc(C)nc(N)n2)cc1", "inhibition": 27.6}
